HP1b binding inh – blocks HP1-beta chromodomain binding to methylated histone tails | AlphaScreen HP1-beta / biotin-H3K9me3 peptide binding | Potency, µM (top dose mostly 114 µM), for the others: top-dose activity change, negative = inhibition, usual class: inhibitors | 0.56% of 390,000 active; also: nearly all actives have a fitted effect of over 70% in size
Target sequence (P83916 whole entry, looked up): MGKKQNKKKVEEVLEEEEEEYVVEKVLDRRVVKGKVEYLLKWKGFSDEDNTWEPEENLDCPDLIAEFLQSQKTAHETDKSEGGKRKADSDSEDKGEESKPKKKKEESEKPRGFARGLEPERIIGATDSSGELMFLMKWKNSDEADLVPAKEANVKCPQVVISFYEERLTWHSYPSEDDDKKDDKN
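Compound inhibition of the preformed complex between 50 nM HP1-beta and 50 nM biotinylated H3K9me3 peptide was read by AlphaScreen. Buffer was PBS pH 7.4 with 0.01% Tween-20. Incubations ran 30 min at room temperature, with 10 ug/mL donor/acceptor beads.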
G9a inh – G9a (human) methyltransferase inhibition; Q96KQ7; G9a H3K9 monomethylation, AlphaScreen, 2 h; AID 504332; Potency, µM (doses to about 102 µM), for inactives: top-dose activity, negative = inhibition, actives largely listed as inhibitors; 8.8% of 350,000 active; also: % is scaled to controls: 0 for no effect and ±100 for the full control effect; nearly all actives have a fitted effect of over 75% in size
Target sequence (Q96KQ7 913-1193 limits assumed): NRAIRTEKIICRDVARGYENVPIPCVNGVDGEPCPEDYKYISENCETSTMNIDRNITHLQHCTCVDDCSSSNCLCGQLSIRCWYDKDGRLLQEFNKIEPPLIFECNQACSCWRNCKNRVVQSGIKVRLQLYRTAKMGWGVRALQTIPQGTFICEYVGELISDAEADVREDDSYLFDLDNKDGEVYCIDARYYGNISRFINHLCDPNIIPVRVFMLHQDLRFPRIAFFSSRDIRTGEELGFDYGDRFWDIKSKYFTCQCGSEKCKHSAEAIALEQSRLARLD
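Quantitative HTS format: methyltransferase activity on a biotin-tagged H3K9 peptide is measured by AlphaScreen, using a rabbit anti-monomethyl-H3K9 antibody with streptavidin donor and anti-IgG acceptor beads. Final levels are 20 nM enzyme, 500 nM peptide, 20 uM SAM; 2 h RT.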
L3MBTL1 block – L3MBTL1 (human) inhibition; Q9Y468; AlphaScreen L3MBTL1–H3K9me1 peptide binding; Potency, µM (highest dose often 57.1 µM), inactives show top-dose activity, negative = inhibition, usual class: inhibitors; 0.66% of 230,000 active; AID 485360; also: % is scaled to controls: 0 for no effect and ±100 for the full control effect; nearly all actives have a fitted effect of over 60% in size
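Read-out is AlphaScreen signal from streptavidin donor and nickel chelate acceptor beads (10 ug/mL final each) bridging L3MBTL1 (50 nM) and biotinylated K9-monomethylated H3(1-15) peptide (75 nM), after 30 min compound exposure at room temperature.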
BAZ2B inh – inhibitors of human BAZ2B bromodomain; Q9UIF8; AlphaScreen BAZ2B-H3K14Ac peptide displacement; Potency, µM (highest dose often 114 µM), for the others: at the highest dose activity change, negative = inhibition, usual class: inhibitors; 4.4% of 360,000 active; AID 504333; also: % is scaled to controls: 0 for no effect and ±100 for the full control effect; nearly all actives have a fitted effect of over 60% in size
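AlphaScreen luminescence quantifies BAZ2B engagement of H3K14Ac peptide; the protein and biotinylated peptide are both at 50 nM final, buffer PBS pH 7.4 with 0.01% Tween-20, all steps at room temperature.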
GLS inh – blocks human kidney-isoform glutaminase activity | O94925 | GLS enzymatic activity, qHTS titration | Potency, µM (doses to about 45.5 µM), for the others: at the highest dose activity change, negative = inhibition, most hits filed as inhibitors | 0.21% of 410,000 active; also: % is scaled to controls: 0 for no effect and ±100 for the full control effect
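Assay buffer: 45 mM KH2PO4 pH 8.2, 0.02% Tween-20. hKGA acts on L-glutamine (1 mM solution added); product glutamate is reported by an oxidase/peroxidase Amplex Red coupling, with fluorescence taken at baseline and 30 min.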
JMJD2A Tudor – inhibitors of human JMJD2A Tudor domain; O75164; AlphaScreen JMJD2A-Tudor / H3K4me3 peptide binding; Potency, µM (top dose mostly 114 µM), inactives show at the top dose activity change, negative = inhibition, most hits filed as inhibitors; 4.4% of 390,000 active; AID 504339; also: % is scaled to controls: 0 for no effect and ±100 for the full control effect; nearly all actives have a fitted effect of over 50% in size
* hit, by the source's call; ? = inconclusive; . = no result given; [ ] = dose if it differs, or a comment. Rows were chosen to be rich in hits. Some 10% of all compounds tested hit in one or more screens of this group. Calls follow the shape of the dose curve; as a rule, active = well fitted curve in the direction sought with a large enough effect; inconclusive = small, poorly fitted or top-dose-only effect, or another doubt; inactive = no such curve, though single readings can be large; an effect the other way counts as inactive or inconclusive. Potency is read from the fitted curve at half-maximal effect.

SMILES	HP1b binding inh	G9a inh	L3MBTL1 block	BAZ2B inh	GLS inh	JMJD2A Tudor
N#Cc1c2c(c(=S)n(-c3ccccc3)c1N)CCCC2	1%	8.9µM*	-10%	?	2%	-21%
NNC(=O)Nc1cccc(C(F)(F)F)c1	56%	15%	4%	-2%	-3%	-6%
Oc1c(Br)cc(/C=N/n2c(-c3ccccc3)n[nH]c2=S)c(O)c1Br	-16%	0.4µM*	2%	-27%	0%	4µM*
O=C(NCC(c1ccco1)N1CCc2ccccc21)c1c(F)cccc1F (stereo not given)	6%	13%[2.33 µM]	-11%	?	4%	-6%
CCN1CCN(Cc2c(O)ccc3c(C)c(-c4ccc(OC)cc4)c(=O)oc23)CC1	22%[57 µM]	52%[59 µM]	.	18%	5%	-16%
Cc1c(C)c(C)c(CN2CCSCC2)c(C)c1C	38%	2%	-6%	-11%	1%	1%
Cc1cccnc1NC(=O)CCCc1c[nH]c2ccccc12	40%	22%	.	?	13%	-17%
O=C(CN1C(=O)c2ccccc2S1(=O)=O)Nc1ccon1	31%	-1%	-3%	22%	10%	1%
Cc1ccc(N2C(S)=C(C#N)C(=O)NC2c2cccs2)cc1 (stereo not given)	-1%	?	-7%	-29%	-2%	-27%
COc1ccc(N2CCN(C(=O)c3cc(-c4cccs4)nc4ccccc34)CC2)cc1	-31%	22µM*	-24%	?	-4%	?
Cc1ccc(NC(=O)c2ccc(-c3ccccc3)s2)cc1	22%	3%[59 µM]	.	-2%	-10%	-7%
COc1ccc(Cl)cc1NC(=O)c1noc2c1CCc1ccccc1-2	35%	6%[59 µM]	.	-8%	1%	-3%
Cc1ccc(NC(=O)CSC2=C(C#N)C(c3ccc4c(c3)OCO4)C3=C(CCCC3=O)N2)c(C)c1 (stereo not given)	30%	50µM*	-11%	-34%	6%	-26%
CCN(CC)c1ccc(NC(=O)CCc2nc3cccnc3n2Cc2cccs2)c(C)c1	-15%	8.9µM*	.	?	10%	20µM*
Cc1ccc(Nc2c(-c3ccc(N4CCOCC4)cc3)nc3cccc(C)n23)cc1	-23%	?	.	.	-16%	-17%
COc1ccc(OCC(=O)NC(CC(=O)O)c2ccc(OC)c(OC)c2)cc1 (stereo not given)	5%	-44%	.	.	-3%	-13%
CN(C)CCNS(=O)(=O)c1ccc(N2CCc3ccccc32)c([N+](=O)[O-])c1	?	50µM*	.	?	21%	?
CC(=O)Nc1cccc(-c2cc(C)c3cc4c(cc3n2)OCO4)c1	34%	50µM*	.	-33%	9%	-23%
Cc1ccc(NP(=O)(c2ccc(N(C)C)cc2NC(=O)c2cccs2)N2CCOCC2)cc1Cl (stereo not given)	-5%	79µM*	-15%	-36%	-2%	?
O=C1C(=Cc2cccn2-c2ccccc2)C(=O)c2ccccc21	-11%	3.5µM*	-2%	?	1%	-29%
O=[N+]([O-])c1ccc(N2CCN(c3ccccc3O)CC2)c(Cl)c1	?	?	-11%	?	3%	-30%
CCOc1ccc(N(CC)S(=O)(=O)N2CCCC(C(=O)NCCc3ccccc3OC)C2)cc1 (stereo not given)	1%	-5%[59 µM]	.	-14%	-6%	-18%
CCC1CCCCN1C(=S)NC(=O)c1cc(S(=O)(=O)N2CCOCC2)ccc1C (stereo not given)	32%	45µM*	-6%	-26%	19%	-2%
CN(C)Cc1nc2c([nH]1)c(=O)n(C)c(=O)n2C	24%	?	4%	-4%	6%	3.5µM*
Cc1nc(CC(=O)Nc2ccc(N(C)C)cc2)cs1	13%	14µM*	.	?	-3%	?
